Pf growth 48h: Primary qHTS for delayed death inhibitors of the malarial parasite plastid, 48 hour incubation; P. falciparum luciferase growth in erythrocytes, 48 h; Potency, µM (highest dose often 28.7 µM), for inactives: at the top dose activity change, negative = inhibition, usual class: inhibitors; 310,000 compounds, 5.9% hits; also: potency is read from the fitted curve at half-maximal effect; % is scaled to controls: 0 for no effect and ±100 for the full control effect
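Luciferase-expressing parasites in RBCs, 2% Hct / 0.1% parasitemia final; RPMI 1640 + 0.5% Albumax; 37 C, 5% CO2, one generation; luminescence read-out, lower signal = inhibition.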
Shiga toxin inh: A qHTS for Small Molecule Inhibitors of Shiga Toxin | Vero cells, Shiga toxin protein synthesis inhibition reporter | inhibition, % at 38.7 µM | 290,000 compounds, 9.2% hits | AID 2315, 2010; in the data active = inhibition mostly above about 28%, no sharp cut-off; inactive = mostly below about 43%; also: 0% is about no effect
LmPK inh: qHTS Assay for Inhibitors of Leishmania Mexicana Pyruvate Kinase (LmPK); purified LmPK, Kinase-Glo ATP luminescence, 1 h; Potency, µM (top dose mostly 57.5 µM), for the others: top-dose activity change, negative = inhibition, actives largely listed as inhibitors; 290,000 compounds, 0.37% hits; AID 1721, 2009; also: potency is read from the fitted curve at half-maximal effect; % is scaled to controls: 0 for no effect and ±100 for the full control effect
Target sequence (Q27686 whole entry, looked up): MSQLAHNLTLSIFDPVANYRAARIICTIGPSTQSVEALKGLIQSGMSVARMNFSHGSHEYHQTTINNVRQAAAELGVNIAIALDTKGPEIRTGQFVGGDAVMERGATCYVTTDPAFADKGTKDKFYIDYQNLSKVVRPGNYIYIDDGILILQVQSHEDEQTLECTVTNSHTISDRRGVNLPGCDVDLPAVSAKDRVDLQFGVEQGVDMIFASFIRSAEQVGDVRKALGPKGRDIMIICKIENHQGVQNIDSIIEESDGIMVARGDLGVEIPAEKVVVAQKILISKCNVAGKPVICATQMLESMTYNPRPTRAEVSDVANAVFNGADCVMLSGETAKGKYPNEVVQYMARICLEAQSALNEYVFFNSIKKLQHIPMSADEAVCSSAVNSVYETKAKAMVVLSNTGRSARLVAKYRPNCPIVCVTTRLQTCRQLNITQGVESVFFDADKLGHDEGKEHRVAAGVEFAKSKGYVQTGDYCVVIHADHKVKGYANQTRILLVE
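qHTS format; LmPK 0.1 nM; substrates PEP 0.5 mM and ADP 0.1 mM. One-hour room-temperature incubation, then coupled luciferase luminescence; 0.5 nM enzyme wells mark activation.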
Cycloheximide cs: Cycloheximide Counterscreen for Small Molecule Inhibitors of Shiga Toxin; cell reporter, cycloheximide protein synthesis inhibition counterscreen; max response, %; 300,000 compounds, 12% hits; AID 2314, 2010; in the data active = max response mostly above about 13%, no sharp cut-off; inactive = mostly below about 14%; also: read at 38.3 µM for the half of the compounds with a filed dose; 0% is about no effect
Pf growth 96h: Primary qHTS for delayed death inhibitors of the malarial parasite plastid, 96 hour incubation; P. falciparum luciferase reporter growth, 96 h; Potency, µM (top dose mostly 28.7 µM), inactives show at the highest dose activity change, negative = inhibition, actives largely listed as inhibitors; 320,000 compounds, 6.9% hits; AID 504834, 2011; also: potency is read from the fitted curve at half-maximal effect; % is scaled to controls: 0 for no effect and ±100 for the full control effect
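Parasite growth measured via integrated firefly luciferase reporter in P. falciparum. Infected erythrocytes at 2% hematocrit, 0.05% parasitemia final were treated 96 hours at 37 C under 5% CO2, and luminescence was read.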
The depositor's hits bear a star; [ ] = remark or other dose. The list is not random: actives were taken first. Their share in the collection is about 22%. Unless noted, calls follow the shape of the dose curve; as a rule, active = well fitted inhibition curve with a large enough effect; inconclusive = small, poorly fitted or top-dose-only effect, or another doubt; inactive = no such curve, though single readings can be large or run the other way.

Results for CCOc1ccccc1NC(=O)C1CCN(S(C)(=O)=O)CC1 ?
Pf growth 48h: -125%; Shiga toxin inh: -5; LmPK inh: -2%; Cycloheximide cs: 1; Pf growth 96h: 30%

What do the screens show for `COc1ccc([C@H]2CC(=O)C=C(c3ccc(-c4ccccc4)c(F)c3)C2)cc1OC`?
Pf growth 48h: -20%; Pf growth 96h: 46%

How did CC(C)(C)c1ccc(-c2cc(C(=O)NNC(=O)Nc3ccccc3)c3ccccc3n2)cc1 do in these assays?
Shiga toxin inh: 39; LmPK inh: 2%; Cycloheximide cs: 22*; Pf growth 96h: 4.7µM*

What do the screens show for `O=C(COc1coc(CN2CCc3ccccc3C2)cc1=O)Nc1ccc(Cl)cc1`?
Pf growth 48h: inconclusive; Pf growth 96h: 33%

Results for CCCCn1c(-c2csc3ccccc23)n[nH]c1=S ?
Shiga toxin inh: -10; LmPK inh: 14µM*; Cycloheximide cs: -2; Pf growth 96h: inconclusive

How did CCC(c1nnnn1CCOC)N(Cc1ccc(C)cc1)Cc1cc2cc(OC)ccc2[nH]c1=O (stereo not given) do in these assays?
Pf growth 48h: 10µM*; Shiga toxin inh: 21; LmPK inh: 1%; Cycloheximide cs: 4; Pf growth 96h: 8%

Results for Cc1coc2c(C)c3oc(=O)c(CCC(=O)N4C[C@H]5C[C@@H](C4)c4cccc(=O)n4C5)c(C)c3cc12 ?
Pf growth 48h: 3.3µM*; Shiga toxin inh: -4; LmPK inh: -3%; Cycloheximide cs: -4; Pf growth 96h: inconclusive

Results for Cc1ccc(/C=N/Nc2nncc(-c3ccccc3)n2)o1 ?
Pf growth 48h: 4%; Shiga toxin inh: 25; LmPK inh: 1%; Cycloheximide cs: 12; Pf growth 96h: inconclusive

How did Cc1ccc(NC(=O)CN(C)S(=O)(=O)c2cccs2)cc1F do in these assays?
Pf growth 48h: 82%; Shiga toxin inh: 75*; LmPK inh: -4%; Cycloheximide cs: 38*; Pf growth 96h: 44%

What do the screens show for `O=C(O/N=C(\c1ccccc1)c1ccncc1)c1ccccc1Cl`?
Pf growth 48h: -11%; Shiga toxin inh: -6; LmPK inh: 6%; Cycloheximide cs: -1; Pf growth 96h: -15%

Results for CCCN1C(=O)c2cc(C(=O)NC3CCCCCC3)ccc2C1O (stereo not given) ?
Pf growth 48h: 11%; Shiga toxin inh: 41*; LmPK inh: -7%; Cycloheximide cs: 34*; Pf growth 96h: inconclusive

How did COC(=O)c1ccc(OC(=O)CCc2cc(OC)c(OC)c(OC)c2)cc1 do in these assays?
Pf growth 48h: 42%; Shiga toxin inh: -16; LmPK inh: 0%; Cycloheximide cs: -1; Pf growth 96h: -7%

What do the screens show for `O=C(CCN1C(=O)COc2ccccc21)NCCCN1CCN(c2ccccc2F)CC1`?
Pf growth 48h: -16%; Shiga toxin inh: -24; LmPK inh: 1%; Cycloheximide cs: -1; Pf growth 96h: 2.6µM*

Results for Cc1cccc(-c2cc(C(=O)Nc3ccncc3)c3ccccc3n2)c1 ?
Pf growth 48h: 1µM*; Shiga toxin inh: -2; LmPK inh: 0%; Cycloheximide cs: 8.4*; Pf growth 96h: 2.3µM*

Results for C=CCNC(=O)c1nc2ccccc2s1 ?
Pf growth 48h: 223%; Shiga toxin inh: 118*; LmPK inh: -1%; Cycloheximide cs: 51*; Pf growth 96h: 143%

How did CSc1nsc2nc(=O)c(/C=C3\C=Nc4ccccc43)c(N)n12 do in these assays?
Pf growth 48h: 7%; Shiga toxin inh: 36; LmPK inh: 1%; Cycloheximide cs: 10; Pf growth 96h: 37%

Results for CCOC(=O)COc1cc(-n2c(=S)[nH]c3cc(OC)c(OC)cc3c2=O)c(Cl)cc1Cl ?
Pf growth 48h: 43%; Shiga toxin inh: -20; LmPK inh: -11%; Cycloheximide cs: 18; Pf growth 96h: 127%

What do the screens show for `c1ccc(-c2n[nH]c(-c3ccccc3)c2-c2nc3ccccc3[nH]2)cc1`?
Pf growth 48h: 2%; Shiga toxin inh: -13; LmPK inh: 1%; Cycloheximide cs: -3; Pf growth 96h: 12%

How did COc1ccccc1C1=NOC(CN2C(=O)c3ccccc3S2(=O)=O)C1 (stereo not given) do in these assays?
Pf growth 48h: 39%; Shiga toxin inh: 146*; LmPK inh: -3%; Cycloheximide cs: 53*; Pf growth 96h: 11%

Results for COc1ccccc1Nc1nc(-c2cccc(N3C(=O)c4ccccc4C3=O)c2)cs1 ?
Pf growth 48h: 6%; Shiga toxin inh: -4; LmPK inh: 1%; Cycloheximide cs: 1; Pf growth 96h: 15µM*

What do the screens show for `Cc1[nH]c2ccccc2c1C(=O)CSC(=S)N(C)C1CCCCC1`?
Pf growth 48h: inconclusive; Shiga toxin inh: 41; LmPK inh: -2%; Cycloheximide cs: 15; Pf growth 96h: -79%

Results for CC(=O)NC(c1ccc([N+](=O)[O-])cc1)c1c(O)ccc2ccccc12 (stereo not given) ?
Pf growth 48h: inconclusive; Shiga toxin inh: -8; LmPK inh: -1%; Cycloheximide cs: 1; Pf growth 96h: -23%

What do the screens show for `CC(=O)NCC(c1cccs1)S(=O)(=O)c1ccc(F)cc1` (stereo not given)?
Pf growth 48h: 3%; Shiga toxin inh: 14; LmPK inh: -2%; Cycloheximide cs: 3; Pf growth 96h: inconclusive

What do the screens show for `CN(C)S(=O)(=O)c1cccc(-c2cn3ccccc3n2)c1`?
Pf growth 48h: 18%; Shiga toxin inh: 21; LmPK inh: 3%; Cycloheximide cs: 20; Pf growth 96h: 10µM*

What do the screens show for `CCCCC(=O)Nc1cccc(-c2cn3ccsc3n2)c1`?
Pf growth 48h: 106%; Shiga toxin inh: 47*; LmPK inh: 3%; Cycloheximide cs: 34*; Pf growth 96h: inconclusive

What do the screens show for `COc1ccc(C(=O)NCC(=O)OCC(=O)Nc2cccc(S(=O)(=O)N3CCCC3)c2)cc1`?
Pf growth 48h: -11%; Shiga toxin inh: -5; LmPK inh: 2%; Cycloheximide cs: 4; Pf growth 96h: 107%

How did O=C(NCC(c1ccco1)N1CCCCC1)c1ccc(COc2ccccc2)cc1 (stereo not given) do in these assays?
Pf growth 48h: inconclusive; Pf growth 96h: 2.9µM*

How did C=C1C2c3ccccc3C(CC2(C)O[Si](C)(C)C)N1C(=O)OC (stereo not given) do in these assays?
LmPK inh: 0%[11.5 µM]

Results for Cc1cc(C(=O)COC(=O)C(C)NC(N)=O)c(C)n1Cc1ccco1 (stereo not given) ?
Pf growth 48h: 24%; Shiga toxin inh: 94*; LmPK inh: -3%; Cycloheximide cs: 35*; Pf growth 96h: 16%

How did CCN(C(=O)COC(=O)CCC1CCCC1)c1c(N)n(Cc2ccccc2)c(=O)[nH]c1=O do in these assays?
Pf growth 48h: 5%; Pf growth 96h: -2%
